# Compounds without any hit were thinned out: in the full panel of roughly 79,000, 15% have a hit. The source made the active and inactive calls. Cut-off read from the data, not from the text of the source: active = growth inhibition above about 70%; inactive = the rest.
# Assay: NCI Yeast Anticancer Drug Screen. Data for the mec2-1 strain (AID 157)
# Conditions: S. cerevisiae mec2-1 strain, at 3.7 µM, hits give high values
# How it was run: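 Growth inhibition is read against vehicle-treated controls after compound exposure of the mec2-1 yeast strain, which is defective in DNA damage repair or cell cycle control.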
row,SMILES,growth inhibition
1,O=CC=C(c1ccccc1)c1ccccc1,0% (inactive)
2,FC(F)(F)c1nc2nc(Cl)c(Cl)nc2n1CCCN1CCOCC1,-15% (inactive)
3,BrCC[P+](c1ccccc1)(c1ccccc1)c1ccccc1,-63% (inactive)
4,N#CSc1ccc(S(N)(=O)=O)cc1,-60% (inactive)
5,O=[N+]([O-])c1ccc2nc3ccccc3cc2c1,1% (inactive)
6,O=C(NC(Nc1ccc(F)c(Cl)c1)(C(F)(F)F)C(F)(F)F)C(C(F)(F)F)C(F)(F)F,23% (inactive)
7,O=C(/C=C\c1ccc(Cl)cc1Cl)c1cccs1,-2% (inactive)
8,O=C(NCCCCNCCCNC(=O)c1cc(-c2ccccc2)nc2ccccc12)c1cc(-c2ccccc2)nc2ccccc12,-3% (inactive)
9,NC(=NCc1ccccc1)N/N=C\c1ccnc2ccccc12,0% (inactive)
10,CCCCN(CCCC)CCSc1ccc(Cl)cc1,-5% (inactive)
11,COc1cc(C2C3=C(COC3=O)Oc3cc4c(cc32)OCO4)ccc1O (stereo not drawn),-2% (inactive)
12,C#CCCCc1ccccc1,-12% (inactive)
13,CCc1ccc(NS(=O)(=O)c2ccccc2)c([N+](=O)[O-])c1,8% (inactive)
14,COc1ccc(C2c3cc4c(cc3OC(C)(O)C2C)OCO4)c(OC)c1 (stereo not drawn),8% (inactive)
15,COC(=O)c1ccc(CCC2=CC(=O)C(Br)=CC2=O)cc1,-15% (inactive)
16,NNC(=O)CCc1ccc2ccc3ccccc3c2c1,-1% (inactive)
17,Cn1c2ccccc2c(=O)c2cc(NC(=O)CCCCC(=O)Nc3ccc4c(c3)c(=O)c3ccccc3n4C)ccc21,-2% (inactive)
18,CC(CC(C)(C)[N+](C)(C)C)[N+](C)(C)C (stereo not drawn),-11% (inactive)
19,CC1CCN(CCC(=O)c2ccc(Cl)cc2)CC1,1% (inactive)
20,CCCCCCCCCCCCCCC(C(=O)[O-])[n+]1ccccc1 (stereo not drawn),1% (inactive)

row,SMILES,growth inhibition
1,CNC1C(OC2C(OC3C(O)C(O)C(N=C(N)N)C(O)C3N=C(N)N)OC(C)C2(O)CO)OC(CO)C(O)C1O (stereo not drawn),-1% (inactive)
2,O=C(O)c1ccccc1-c1ccccc1C(=O)Nc1ccc2c(c1)Cc1ccccc1-2,14% (inactive)
3,O=[N+]([O-])c1cccc2nc3ccccc3c(NCCCN3CCOCC3)c12,97% (active)
4,C=CC(C)(O)CCC1C(=C)C(O)CC2C(C)(C)CCCC12C (stereo not drawn),9% (inactive)
5,CN1c2ccc(Cl)cc2C(=O)NC1c1ccc([N+](=O)[O-])s1 (stereo not drawn),-52% (inactive)
6,[O-][n+]1c2ccc(O)cc2nc2ccc(Br)cc21,12% (inactive)
7,O=C1c2ccccc2-c2nc3ccccc3nc21,-54% (inactive)
8,CCCCN1C(=O)N(c2ccc(OCC)cc2)C2N(CCCC)C1C(C)(C)C2(C)C (stereo not drawn),-4% (inactive)
9,CO[C@H]1C[C@](C)(O)Cc2cc3c(c(O)c21)C(=O)c1c(O)cc2c(c1C3=O)O[C@@H]1O[C@@]2(C)[C@H](O)[C@@H](N(C)C)[C@@H]1O,-7% (inactive)
10,COc1cc2c(cc1[N+](=O)[O-])C(=O)C(Br)(Br)CCC2,41% (inactive)
11,O=C1OC(CCl)CN1/N=C/c1ccc([N+](=O)[O-])o1 (stereo not drawn),-3% (inactive)
12,CN(C)CCOc1ccc2c(c1)C/C(=C/c1ncc([N+](=O)[O-])n1C)C2=O,30% (inactive)
13,CCCCCCCCCCCCCCCCCCN(C)CC(COP(=O)([O-])OCC[N+](C)(C)C)OC (stereo not drawn),18% (inactive)
14,CC(C)c1ccccc1NC(=O)/C(Cl)=C(\Cl)C(=O)O,0% (inactive)
15,O=[N+]([O-])C(=C(Sc1ccccc1)Sc1ccccc1)C(Cl)=C(Cl)Cl,26% (inactive)
16,C(=C\c1ccccc1)/COc1ccccc1C(N1CCOCC1)n1nc2ccccc2n1 (stereo not drawn),-13% (inactive)
17,O=C1C(Nc2ccccc2)=C(Oc2ccccc2)C(=O)c2ccccc21,1% (inactive)
18,CCN(CC)CCN1C(=O)c2cccc3cc(OC)cc(c23)C1=O,-3% (inactive)
19,CN(C)Cc1cc(N=Nc2ccc(Cl)cc2)cc(CN(C)C)c1O,17% (inactive)

# Same assay, conditions: S. cerevisiae mec2-1 strain, at 5.0 µM (retest, dose inferred, filed as 0.5), hits give high values
row,SMILES,growth inhibition
1,O=CC=C(c1ccccc1)c1ccccc1,51% (inactive)
2,FC(F)(F)c1nc2nc(Cl)c(Cl)nc2n1CCCN1CCOCC1,3% (inactive)
3,BrCC[P+](c1ccccc1)(c1ccccc1)c1ccccc1,16% (inactive)
4,N#CSc1ccc(S(N)(=O)=O)cc1,51% (inactive)
5,O=[N+]([O-])c1ccc2nc3ccccc3cc2c1,-37% (inactive)
6,O=C(NC(Nc1ccc(F)c(Cl)c1)(C(F)(F)F)C(F)(F)F)C(C(F)(F)F)C(F)(F)F,3% (inactive)
7,O=C(/C=C\c1ccc(Cl)cc1Cl)c1cccs1,-10% (inactive)
8,O=C(NCCCCNCCCNC(=O)c1cc(-c2ccccc2)nc2ccccc12)c1cc(-c2ccccc2)nc2ccccc12,-15% (inactive)
9,NC(=NCc1ccccc1)N/N=C\c1ccnc2ccccc12,2% (inactive)
10,CCCCN(CCCC)CCSc1ccc(Cl)cc1,3% (inactive)
11,COc1cc(C2C3=C(COC3=O)Oc3cc4c(cc32)OCO4)ccc1O (stereo not drawn),-10% (inactive)
12,C#CCCCc1ccccc1,-13% (inactive)
13,CCc1ccc(NS(=O)(=O)c2ccccc2)c([N+](=O)[O-])c1,6% (inactive)
14,COc1ccc(C2c3cc4c(cc3OC(C)(O)C2C)OCO4)c(OC)c1 (stereo not drawn),4% (inactive)
15,COC(=O)c1ccc(CCC2=CC(=O)C(Br)=CC2=O)cc1,44% (inactive)
16,NNC(=O)CCc1ccc2ccc3ccccc3c2c1,-1% (inactive)
17,Cn1c2ccccc2c(=O)c2cc(NC(=O)CCCCC(=O)Nc3ccc4c(c3)c(=O)c3ccccc3n4C)ccc21,-7% (inactive)
18,CC(CC(C)(C)[N+](C)(C)C)[N+](C)(C)C (stereo not drawn),19% (inactive)
19,CC1CCN(CCC(=O)c2ccc(Cl)cc2)CC1,9% (inactive)
20,CCCCCCCCCCCCCCC(C(=O)[O-])[n+]1ccccc1 (stereo not drawn),-2% (inactive)

row,SMILES,growth inhibition
1,CNC1C(OC2C(OC3C(O)C(O)C(N=C(N)N)C(O)C3N=C(N)N)OC(C)C2(O)CO)OC(CO)C(O)C1O (stereo not drawn),-15% (inactive)
2,O=C(O)c1ccccc1-c1ccccc1C(=O)Nc1ccc2c(c1)Cc1ccccc1-2,4% (inactive)
3,O=[N+]([O-])c1cccc2nc3ccccc3c(NCCCN3CCOCC3)c12,91% (active)
4,C=CC(C)(O)CCC1C(=C)C(O)CC2C(C)(C)CCCC12C (stereo not drawn),48% (inactive)
5,CN1c2ccc(Cl)cc2C(=O)NC1c1ccc([N+](=O)[O-])s1 (stereo not drawn),19% (inactive)
6,[O-][n+]1c2ccc(O)cc2nc2ccc(Br)cc21,2% (inactive)
7,O=C1c2ccccc2-c2nc3ccccc3nc21,83% (active)
8,CCCCN1C(=O)N(c2ccc(OCC)cc2)C2N(CCCC)C1C(C)(C)C2(C)C (stereo not drawn),4% (inactive)
9,CO[C@H]1C[C@](C)(O)Cc2cc3c(c(O)c21)C(=O)c1c(O)cc2c(c1C3=O)O[C@@H]1O[C@@]2(C)[C@H](O)[C@@H](N(C)C)[C@@H]1O,-3% (inactive)
10,COc1cc2c(cc1[N+](=O)[O-])C(=O)C(Br)(Br)CCC2,31% (inactive)
11,O=C1OC(CCl)CN1/N=C/c1ccc([N+](=O)[O-])o1 (stereo not drawn),9% (inactive)
12,CN(C)CCOc1ccc2c(c1)C/C(=C/c1ncc([N+](=O)[O-])n1C)C2=O,30% (inactive)
13,CCCCCCCCCCCCCCCCCCN(C)CC(COP(=O)([O-])OCC[N+](C)(C)C)OC (stereo not drawn),11% (inactive)
14,CC(C)c1ccccc1NC(=O)/C(Cl)=C(\Cl)C(=O)O,26% (inactive)
15,O=[N+]([O-])C(=C(Sc1ccccc1)Sc1ccccc1)C(Cl)=C(Cl)Cl,22% (inactive)
16,C(=C\c1ccccc1)/COc1ccccc1C(N1CCOCC1)n1nc2ccccc2n1 (stereo not drawn),3% (inactive)
17,O=C1C(Nc2ccccc2)=C(Oc2ccccc2)C(=O)c2ccccc21,3% (inactive)
18,CCN(CC)CCN1C(=O)c2cccc3cc(OC)cc(c23)C1=O,5% (inactive)
19,CN(C)Cc1cc(N=Nc2ccc(Cl)cc2)cc(CN(C)C)c1O,-5% (inactive)

# Reference: PubChem BioAssay (NCI)
